Most compounds without a hit are left out; they make up all but 3.3% or so of the library.
Gli-Sufu block: antagonists of Gli-Sufu signaling. Sufu-KO-LIGHT fibroblasts, Gli luciferase reporter luminescence. inhibition, % at 5 µM. 340,000 tested, 0.74% active;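 active = inhibition above about 55%, limit read from the data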;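 note: 0% = DMSO-treated cells and 100% = wells with medium but no cells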
Jurkat NFkB inh: inhibitors of the PMA/ionomycin-induced NF-kB reporter in Jurkat cells; PMA/ionomycin-induced NF-kB luciferase reporter, luminescence; inhibition, % at 4 µM; 330,000 tested, 0.53% active; AID 435003; in the data active = inhibition above about 50%
697 NFkB inh: inhibitors of the PMA/ionomycin-induced NF-kB reporter in 697 B cells; inhibition, % at 4 µM; 330,000 tested, 0.33% active; 697 B-cell NF-kB luciferase reporter, 16 h; AID 435022; in the data active = inhibition above about 35%
esBAF inh: inhibitors of esBAF chromatin remodeling in mouse ES cells; Bmi1-luciferase knock-in reporter, 24 h; 100% = twice the neutral-well signal; reporter increase, % at 12.5 µM; 350,000 tested, 2% active; AID 602393; in the data active = activation above about 40%; inconclusive = no clear call, values can overlap the other calls;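 note: 0% = median of the plate's neutral control wells and 100% = double that signal; a rise in the Bmi1 reporter signal indicates esBAF inhibition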
SMARCA2 activ: SMARCA2 function activation, primary screen; MG213 cells, MMTV-luciferase reporter, dexamethasone, overnight; 370,000 tested, 1% active; activation, % at 9.1 µM; AID 652017; in the data active = activation above about 7.8%;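 note: 0% = vehicle wells and 100% = reference activator wells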
SMARCA2 act conf: SMARCA2 activation, confirmation screen; 3,500 tested, 30% active; activation, % at 9.1 µM; MG213 cells, MMTV-luciferase with dexamethasone, luminescence, overnight; MG213 cells expressing E1A, Rb sequestered; DMSO wells 0%, reference activator 100%; AID 652260; shares compounds with SMARCA2 activ;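 active = activation above its plate's cutoff, the mean activation of tested wells plus 3 SD, cut at about 7.9% in these data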
VP16 Luc act: activates GAL4-VP16 luciferase, flagging SMARCA2 activator hits. shares compounds with SMARCA2 activ. HEK293 GAL4-VP16 pG5luc reporter, luciferase luminescence; scaled: DMSO wells 0%, SAHA wells 100%. activation, % at 9.1 µM. 3,500 tested, 41% active;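 active = activation above the solvent-only control well mean plus 3 SD, averaged across control plates, cut at about 5.2% in these data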
* hit, by the source's call; ? = inconclusive; nt = no result given.

SMILES	Gli-Sufu block	Jurkat NFkB inh	697 NFkB inh	esBAF inh	SMARCA2 activ	SMARCA2 act conf	VP16 Luc act
Cc1nc(CSc2ccc(Cl)cc2)cc(NCc2ccccc2)n1	-7	-19	-10	2	1	nt	nt
COc1ccc(-c2nc(C#N)c(N3CCCCC3)o2)cc1	6	17	12	10	1	nt	nt
Cc1ccccc1Nc1n[nH]c(=S)s1	nt	nt	nt	11	-2	nt	nt
COCC(=O)N1C[C@@H](C)[C@H](OC)CN(C)C(=O)c2ccc(NS(C)(=O)=O)cc2OC[C@@H]1C	nt	nt	nt	1	nt	nt	nt
CCOc1ccc(OCc2cccc(C(=O)Nc3ccc(CN4CCCCC4)cc3)c2)cc1	-54	-18	-1	nt	12*	14*	10*
CNC(=O)c1ncoc1-c1ccc(Cl)cc1	-12	2	-2	-3	8.1*	0	0
Cc1nonc1CN(C)C(=O)c1cc(COc2ccc(F)cc2Cl)on1	-8	-16	-11	7	8	nt	nt
Cc1nnc(SCC(=O)NC(=O)Nc2ccc3c(c2)OCCO3)s1	-3	-3	-1	nt	11*	3	0
CCCC[C@H]1C2CC(OC(=O)NCCCc3ccccc3)C(C2)[C@H]2CCCCN21 (some centres not stated)	nt	nt	nt	nt	11*	0	1
CCN(CC)c1ccc2cc(C(=O)c3cccs3)c(=O)oc2c1	nt	nt	nt	72*	8.3*	9.5*	1
O=C(N[C@H]1CC[C@H](CCNC(=O)C2CCCCC2)O[C@@H]1CO)c1ccncc1	nt	nt	nt	0	nt	nt	nt
COCCN1CCCc2nc(-c3ccc(Br)cc3)ccc21	nt	nt	nt	nt	11*	7	7.8*
O=C(C[C@@H]1C[C@H]2c3cc(NC(=O)NC4CCCC4)ccc3O[C@H]2[C@H](CO)O1)NC1CCCC1	nt	nt	nt	4	nt	nt	nt
C[C@H]1CCCCO[C@H](CN(C)C(=O)c2ccccc2)[C@@H](C)CN([C@@H](C)CO)C(=O)c2cc(NC(=O)CCCN(C)C)ccc2O1	nt	nt	nt	-8	nt	nt	nt
CC(C)c1ccc(C(=O)NN2C(=O)C3CCCCC3C2=O)cc1 (configuration not stated)	-46	-32	-88	nt	13*	9.3*	8.5*
CCOC(=O)c1cnc2c(C(=O)OC)cccc2c1NCc1ccco1	2	-8	-6	nt	8.0*	7	1
Cc1noc(C)c1NC(=O)N(C)C[C@H]1Oc2ccc(NS(C)(=O)=O)cc2CC(=O)N([C@@H](C)CO)C[C@@H]1C	nt	nt	nt	3	nt	nt	nt
COC(=O)C1=C(C)N(Cc2ccc(F)cc2)C(=S)NC1c1cccc(OC)c1 (configuration not stated)	nt	nt	nt	nt	8.6*	-4	1
C[C@H]1CN([C@@H](C)CO)C(=O)Cc2cc(NC(=O)CCC(F)(F)F)ccc2O[C@H]1CN(C)C	nt	nt	nt	0	nt	nt	nt
CCCC(=O)N1CCCC(c2nc(-c3cccs3)no2)C1 (configuration not stated)	-26	-6	11	?	0	nt	nt
O=C(NC1CC1)C1CCN(c2ncccn2)CC1	-16	-7	10	-10	9.2*	-1	0
O=C(O)c1c2c(nc3ccccc13)/C(=C/c1ccc(O)cc1)CC2	35	3	-25	nt	0	nt	nt
Cc1ccc(/C=N/NC(=O)c2nn(C)cc2Cl)cc1	-50	-43	-50	nt	4	nt	nt
C[C@@H]1CCCCO[C@H](CN(C)Cc2ccc3c(c2)OCO3)[C@H](C)CN([C@H](C)CO)C(=O)c2cc(NC(=O)Cc3ccccc3)ccc2O1	nt	nt	nt	0	nt	nt	nt
C[C@@H]1CN([C@@H](C)CO)C(=O)c2cc(NS(=O)(=O)c3ccc(F)cc3)ccc2O[C@@H](C)CCCCO[C@H]1CN(C)C(=O)Nc1ccc(F)cc1	nt	nt	nt	-8	nt	nt	nt
SMILES	Gli-Sufu block	Jurkat NFkB inh	697 NFkB inh	esBAF inh	SMARCA2 activ	SMARCA2 act conf	VP16 Luc act
COCC(=O)Nc1ccc2c(c1)OC[C@H](C)N(C(=O)C1CCCC1)C[C@H](C)[C@@H](OC)CN(C)C2=O	nt	nt	nt	-3	nt	nt	nt
CN(C)c1ccc(/C=C/C(=O)c2ccc3c(c2)OCO3)cc1	-2	2	15	10	8.0*	1	3
COc1ccc(CCNc2ncccc2C#N)cc1OC	-42	-64	-48	54*	10*	7	9.6*
CCOC(=O)c1sc(NC(=S)NC(=O)c2ccccc2)c(C(=O)OCC)c1C	18	4	-45	nt	1	nt	nt
CCOC(=O)C(=O)Nc1ccccc1C(=O)Nc1ccc(OC)cc1	31	-4	12	9	9.1*	0	1
C[C@@H]1CN([C@H](C)CO)C(=O)Cc2cc(NS(=O)(=O)c3cn(C)cn3)ccc2O[C@H]1CN(C)S(C)(=O)=O	nt	nt	nt	-2	nt	nt	nt
COc1cc(NC(=O)CNC(c2ccccc2)c2ccccc2)cc(OC)c1OC	12	-16	-16	4	-3	nt	nt
Cn1c(/C=C/c2ccc(Cl)cc2)nc2ccccc2c1=O	13	-77	-88	69*	8.7*	4	6.1*
COc1ccc(Cn2cc3c(-c4ccc(F)cc4)nnc-3c3cc(OC)c(OC)cc32)cc1	17	7	11	2	22*	47*	0
O=C(c1ccccc1)c1nnc(-c2ccccc2F)o1	5	-27	-32	30	11*	8	1
CCOC(=O)c1ccc2nc(NC(=O)C(C)C)sc2c1	-95	-118	-128	37	10*	8	4
O=C(/C=C/Nc1cccc(C(F)(F)F)c1)c1ccco1	-3	-64	-25	nt	8.7*	9.2*	8.5*
Cc1ccccc1OCC(=O)NC1=NCCS1	-84	-77	-69	44*	9.0*	7	12*
CC(C)NC(=O)Nc1ccc2c(c1)CC(=O)N([C@@H](C)CO)C[C@H](C)[C@H](CN(C)C)O2	nt	nt	nt	-1	nt	nt	nt
NC(=O)c1ccc(NC(=O)CSc2cn(CC(=O)N3CCOCC3)c3ccccc23)cc1	-13	7	-1	-2	3	nt	nt
COCCNC(=O)COC(=O)/C=C/c1cnc2ccccc2n1	4	6	26	16	12*	4	1
COc1cc2sc3cc(NCc4ccc(C)o4)ccc3c(=O)c2cc1OC	nt	-1	-53	nt	8.7*	8.9*	9.3*
C[C@@H]1CCCCO[C@H](CN(C)S(=O)(=O)c2ccccc2)[C@H](C)CN([C@@H](C)CO)C(=O)c2cc(NC(=O)CCCN(C)C)ccc2O1	nt	nt	nt	1	nt	nt	nt
N#Cc1ccc(-c2ccc3c(c2)[C@H]2[C@H](CCN2C(=O)c2ccncc2)[C@H](CO)N3)cc1	nt	nt	nt	-2	nt	nt	nt
O=C(CCN1CCCCC1)NCC[C@@H]1CC[C@@H](NC(=O)Nc2ccc(Cl)cc2)[C@H](CO)O1	nt	nt	nt	0	nt	nt	nt
COc1ccccc1N1CCN(C(=O)C2CCN(C(=O)c3ccccc3Cl)CC2)CC1	8	5	-4	4	8.2*	-2	0
Cc1ccc(C2CC(=O)C=C(Nc3ccc(Cl)cc3)C2)cc1 (configuration not stated)	19	-9	-13	nt	9.9*	-6	2
